According to the supplement of paper PMC9399229:
Where a name gives a salt, the structure may show the parent alone. In all, about 1,900 compounds were measured (“relative cell viability (CellTiter-Glo), compound plus cabozantinib, relative to the cabozantinib arm (arm median 1.05; reference not stated)”: median about 1.1, lowest 2% from about 0.15 on). For the sample, the lowest values were picked, then their nearest neighbours and some compounds at random.

These compounds were tested on Hep3B (assay: relative cell viability (CellTiter-Glo), compound plus cabozantinib, relative to the cabozantinib arm (arm median 1.05; reference not stated) (fraction); higher = more viable cells (less growth inhibition)). Settings: cabozantinib 2 µM; 4 days.

SMILES	relative cell viability
COC(=O)N[C@H](C(=O)N1CC2(CC2)C[C@H]1c1nc(-c2ccc3c(c2)C(F)(F)c2cc(-c4ccc5[nH]c([C@@H]6[C@H]7CC[C@H](C7)N6C(=O)[C@@H](NC(=O)OC)C(C)C)nc5c4)ccc2-3)c[nH]1)C(C)C [Ledipasvir (GS5885)]	1
FC(F)(F)c1ccc(CNc2ccc(Cc3c[nH]c4ncc(Cl)cc34)cn2)cn1 [Pexidartinib (PLX3397)]	1.07
C[C@H]1COC2=C1C(=O)C(=O)c1c2ccc2c1CCCC2(C)C [Cryptotanshinone]	0.918
C=CC(=O)Nc1cccc(Nc2nc(Nc3ccc(N4CCN(C(C)=O)CC4)cc3OC)ncc2C(F)(F)F)c1	0.831
COc1nc(C)cnc1NS(=O)(=O)c1cccnc1-c1ccc(-c2nnco2)cc1 [Zibotentan (ZD4054)]	1.22
C/C(=N\NC(=S)N1CCC1)c1ccccn1	0.0579
CC(C)(C)C(=O)Nc1ccc2c(c1)C(=O)C(=O)c1ccccc1-2	0.0959
CC1=CC(=O)c2ccccc2C1=O [Menadione]	1.05
CC(=O)Nc1ccccc1 [Acetanilide]	1.07
C[C@H]1O[C@@H](O[C@H]2[C@@H](O)C[C@H](O[C@H]3[C@@H](O)C[C@H](O[C@H]4CC[C@@]5(C)[C@H](CC[C@@H]6[C@@H]5C[C@@H](O)[C@]5(C)[C@@H](C7=CC(=O)OC7)CC[C@]65O)C4)O[C@@H]3C)O[C@@H]2C)C[C@H](O)[C@@H]1O [Digoxin]	0.0999
CO[C@H]1C[C@@H]2CC[C@@H](C)[C@@](O)(O2)C(=O)C(=O)N2CCCC[C@H]2C(=O)O[C@H]([C@H](C)C[C@@H]2CC[C@@H](OP(C)(C)=O)[C@H](OC)C2)CC(=O)[C@H](C)/C=C(\C)[C@@H](O)[C@@H](OC)C(=O)[C@H](C)C[C@H](C)/C=C/C=C/C=C/1C [Ridaforolimus (Deforolimus, MK-8669)]	1.3
CN/C(=N\CCSCc1nc[nH]c1C)NC#N [Cimetidine]	0.986
COc1cccc2c1C(=O)c1c(O)c3c(c(O)c1C2=O)C[C@@](O)(C(=O)CO)C[C@@H]3O[C@H]1C[C@H](N)[C@@H](O)[C@H](C)O1 [Epirubicin HCl]	0.045
COc1cccc2c1C(=O)c1c(O)c3c(c(O)c1C2=O)C[C@@](O)(C(=O)CO)C[C@@H]3O[C@H]1C[C@H](N)[C@H](O)[C@H](C)O1 [Doxorubicin (Adriamycin)]	0.111
COc1cccc2c1C(=O)c1c(O)c3c(c(O)c1C2=O)C[C@@](O)(C(=O)CO)C[C@@H]3O[C@H]1C[C@H](N)[C@H](O[C@@H]2CCCCO2)[C@H](C)O1 [Pirarubicin]	0.178
COc1cccc2c1C(=O)c1c(O)c3c(c(O)c1C2=O)C[C@@](O)(C(C)=O)C[C@@H]3O[C@H]1C[C@H](N)[C@H](O)[C@H](C)O1 [Daunorubicin HCl]	0.0514
Cc1onc(-c2ccccc2Cl)c1C(=O)N[C@@H]1C(=O)N2[C@@H]1SC(C)(C)[C@@H]2C(=O)O [Cloxacillin Sodium]	1.1
C=C1CC[C@H](O)C/C1=C/C=C1\CCC[C@]2(C)[C@@H]([C@H](C)CCCC(C)(C)O)CC[C@@H]12 [Calcifediol]	0.993
CC[C@H](C)C[C@H](C)CCCCCCCCC(=O)N[C@H]1C[C@@H](O)[C@@H](NCCN)NC(=O)[C@@H]2[C@@H](O)CCN2C(=O)[C@H]([C@H](O)CCN)NC(=O)[C@H]([C@H](O)[C@@H](O)c2ccc(O)cc2)NC(=O)[C@@H]2C[C@@H](O)CN2C(=O)[C@H]([C@@H](C)O)NC1=O [Caspofungin Acetate]	1.1
Nc1ncnc2n[nH]c(Nc3ccc(F)cc3)c12	1.05
Cc1ccc(C(=O)Nc2ccc(CN3CCN(C)CC3)c(C(F)(F)F)c2)cc1C#Cc1cnc2[nH]ncc2c1	0.279
Cc1ccc(NC(=O)c2ccc(CN3CC[C@H](N(C)C)C3)c(C(F)(F)F)c2)cc1Nc1nccc(-c2cncnc2)n1 [Bafetinib (INNO-406)]	1.05
Cc1ccc(C(=O)Nc2ccc(CN3CCN(C)CC3)c(C(F)(F)F)c2)cc1C#Cc1cnc2cccnn12	0.127

SMILES	relative cell viability
CC(C)(F)C[C@H](N[C@@H](c1ccc(-c2ccc(S(C)(=O)=O)cc2)cc1)C(F)(F)F)C(=O)NC1(C#N)CC1 [Odanacatib (MK-0822)]	1.15
Cn1cc(CNCC2CCN(c3ncc(C(=O)NO)cn3)CC2)c2ccccc21	0.121
CN1CCc2c(c3ccccc3n2Cc2ccc(C(=O)NO)cc2)C1 [Tubastatin A HCl]	1.01
CN1CCc2c(c3ccccc3n2Cc2ccc(C(=O)NO)cc2)C1 [Tubastatin A]	1.16
COc1cc(C(=O)NS(=O)(=O)c2ccccc2C)ccc1Cc1cn(C)c2ccc(NC(=O)OC3CCCC3)cc12 [Zafirlukast]	0.9
C[C@H](NCc1ccc(OCc2cccc(F)c2)cc1)C(N)=O [Safinamide Mesylate]	1.22
OC[C@H]1O[C@@H](OCCc2ccc(O)cc2)[C@H](O)[C@@H](O)[C@@H]1O [Salidroside]	0.974
C[C@H]1O[C@H](O[C@H]2[C@H](O)[C@@H](O)[C@@H](O[C@H]3[C@H](O)[C@@H](O)C(O)O[C@@H]3CO)O[C@@H]2CO)[C@H](O)[C@@H](O)[C@@H]1N[C@H]1C=C(CO)[C@@H](O)[C@H](O)[C@H]1O (some centres not stated) [Acarbose]	1.21
O=C1c2c(O)ccc(O)c2C(=O)c2c(NCCNCCO)ccc(NCCNCCO)c21 [Mitoxantrone]	0.0306
O=C1c2c(O)ccc(O)c2C(=O)c2c(NCCNCCO)ccc(NCCNCCO)c21 [Mitoxantrone HCl]	0.0809
O=C1c2cccc(O)c2C(=O)c2c(O)cc(CO)cc21 [Aloe-emodin]	1.04
COc1cc([C@@H]2c3cc4c(cc3[C@@H](O[C@@H]3O[C@@H]5CO[C@@H](C)O[C@H]5[C@H](O)[C@H]3O)[C@H]3COC(=O)[C@H]23)OCO4)cc(OC)c1O [Etoposide]	0.923
COc1cc([C@@H]2c3cc4c(cc3[C@@H](O[C@@H]3O[C@@H]5CO[C@@H](c6cccs6)O[C@H]5[C@H](O)[C@H]3O)[C@H]3COC(=O)[C@H]23)OCO4)cc(OC)c1O [Teniposide]	0.104
O=C(O)CC1CC(c2ccccc2)=NO1 (configuration not stated)	1.1
CC(C(O)c1ccc(O)cc1)N1CCC(Cc2ccccc2)CC1 (configuration not stated) [Ifenprodil Tartrate]	1.13
CS(=O)(=O)CCNCc1ccc(-c2ccc3ncnc(Nc4ccc(OCc5cccc(F)c5)c(Cl)c4)c3c2)o1	1.03
CS(=O)(=O)CCNCc1ccc(-c2ccc3ncnc(Nc4ccc(OCc5cccc(F)c5)c(Cl)c4)c3c2)o1 [Lapatinib]	0.971
CN(C)Cc1cccc(N/C(=C2\C(=O)Nc3cc(C(N)=O)ccc32)c2ccccc2)c1	0.924
COC(=O)c1ccc2c(c1)NC(=O)/C2=C(\Nc1ccc(N(C)C(=O)CN2CCN(C)CC2)cc1)c1ccccc1 [Nintedanib (BIBF 1120)]	0.806
CCS(=O)(=O)Nc1ccc2c(c1)/C(=C(/Nc1ccc(CN3CCCCC3)cc1)c1ccccc1)C(=O)N2 [Hesperadin]	0.123
O=C1NCC2(CCN(CCc3ccccc3)CC2)O1 [Fenspiride HCl]	1.16
CC(=O)Nc1ccc(C(=O)Nc2ccccc2N)cc1 [CI994 (Tacedinaline)]	1.14
CC(C)[C@H](C(=O)Nc1ccc(C(=O)NO)cc1)c1ccccc1	0.142

SMILES	relative cell viability
CCCCN(Cc1ccc(C(=O)NO)cc1)C(=O)Nc1ccccc1 [Nexturastat A]	0.953
CC(C(=O)O)c1ccc2c(c1)Cc1cccnc1O2 (configuration not stated) [Pranoprofen]	1
CCOc1cc(N2CCC(O)CC2)ccc1Nc1ncc2c(n1)N(C)c1ccccc1C(=O)N2C	1.09
CNC(=O)c1ccccc1Nc1nc(Nc2ccc(N3CCOCC3)cc2OC)ncc1Cl	0.155
COc1cc(N2CCC(N)CC2)ccc1Nc1ncc(Cl)c(-c2c[nH]c3ccccc23)n1	0.119
CC/C(=C(/CC)c1ccc(O)cc1)c1ccc(O)cc1 [Diethylstilbestrol]	1.21
CCCCNc1ncc(C(=O)NCc2ccc(-n3ccnc3)cc2)c(NC2CCC(O)CC2)n1 (configuration not stated)	0.996
Cc1cc(C#N)cc(C)c1Oc1nc(Nc2ccc(C#N)cc2)nc(N)c1Br [Etravirine (TMC125)]	1.23
c1cc(-c2cnn3cc(-c4ccc(N5CCNCC5)cc4)cnc23)c2cccnc2c1	0.148
COc1cc(-c2cc(-c3ccc(N4CCNCC4)cc3)cnc2C)cc(OC)c1OC	1.01
COc1ccc(-c2cnc3c(-c4cccc5ncccc45)cnn3c2)cc1	1.08
CS(=O)(=O)N1CCc2c(-c3cnc(N)nc3)nc(N3CCOCC3)nc21	0.228
CNC(=O)c1ccccc1Nc1cc(Nc2ccc(N3CCOCC3)cc2OC)ncc1C(F)(F)F	1.05
CCCCCCCCCCCC[N+](C)(C)CCOc1ccccc1 [Domiphen Bromide]	1.02
Cc1[nH]c2ccccc2c1CCNC(=O)c1cccs1	1.18
Cc1[nH]c2ccccc2c1CCNCc1ccc(/C=C/C(=O)NO)cc1 [Panobinostat (LBH589)]	0.108
Cc1ccc([N+](=O)[O-])cc1S(=O)(=O)N(C)/N=C/c1cnc2ccc(Br)cn12	0.113
CCN(CC)C(=S)SSC(=S)N(CC)CC [Disulfiram]	0.0898
Oc1ncnc2[nH]ncc12 [Allopurinol]	0.992
CC(C)[C@H]1CC[C@H](C(=O)N[C@H](Cc2ccccc2)C(=O)O)CC1 [Nateglinide]	1.13
CC(C)(C)c1nc(-c2cccc(NS(=O)(=O)c3c(F)cccc3F)c2F)c(-c2ccnc(N)n2)s1	0.993
